Laboratory results reported in PMC7862700, “An all-to-all approach to the identification of sequence-specific readers for epigenetic DNA modifications on cytosine”.

Columns and labels:
Assay in all cases: DAPPL (digital affinity profiling via proximity ligation, sequencing); 10 mM Tris-HCl pH 7.5, 50 mM NaCl, 1 mM DTT, 4% glycerol, room temperature, 30 min; GST-TFs on glutathione beads, 16-mer random dsDNA library, 0.1% formaldehyde crosslink after washing; high values mean tight binding
[1] = target: T1, FEV (Homo sapiens, UniProt Q99581 1-238); details: protein: recombinant; tags: N-terminal GST; dsDNA, one strand shown
T1 sequence: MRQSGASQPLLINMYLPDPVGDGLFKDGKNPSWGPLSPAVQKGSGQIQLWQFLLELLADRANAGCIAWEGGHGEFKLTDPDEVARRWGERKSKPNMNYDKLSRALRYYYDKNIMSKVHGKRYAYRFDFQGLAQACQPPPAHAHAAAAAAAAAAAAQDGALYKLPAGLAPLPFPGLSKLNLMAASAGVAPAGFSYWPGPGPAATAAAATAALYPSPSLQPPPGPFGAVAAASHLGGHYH
Summary of the method: (§1)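 Human transcription factors carrying a GST fusion were produced in yeast, bound to glutathione beads, tagged with DNA barcodes and pooled together with a tag-only sample. Each pool was held with 200 nmole of a random double-stranded 16-mer DNA library in Tris/NaCl/DTT/glycerol buffer for 30 min at room temperature, then washed, crosslinked in 0.1% formaldehyde, proximity-ligated with BsaI/T4 ligase (1 h, 37 °C), PCR-amplified and sequenced on an Illumina NextSeq500. Binding signal is the read frequency of each hexamer for a given factor divided by its frequency in the tag-only sample.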

[2] = target: ETV5 (Homo sapiens, UniProt P41161 1-510); details: protein: recombinant; tags: N-terminal GST; dsDNA, one strand shown
Summary of the method: as §1

[3] = target: HSF1 (Homo sapiens, UniProt Q00613 1-529); details: protein: recombinant; tags: N-terminal GST; chain copies: 3; dsDNA, one strand shown
Summary of the method: as §1

[4] = target: T2, SPIC (Homo sapiens, UniProt Q8N5J4 1-248); details: protein: recombinant; tags: N-terminal GST; dsDNA, one strand shown
T2 sequence: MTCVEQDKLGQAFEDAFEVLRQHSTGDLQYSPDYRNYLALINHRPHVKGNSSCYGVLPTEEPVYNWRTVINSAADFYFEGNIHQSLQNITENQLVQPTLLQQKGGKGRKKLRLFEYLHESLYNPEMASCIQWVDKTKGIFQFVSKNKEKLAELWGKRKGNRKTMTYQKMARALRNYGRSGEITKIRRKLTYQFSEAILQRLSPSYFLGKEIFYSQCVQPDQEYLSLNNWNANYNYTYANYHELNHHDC
Summary of the method: as §1

[5] = target: ELF4 (Homo sapiens, UniProt Q99607 1-663); details: protein: recombinant; tags: N-terminal GST; dsDNA, one strand shown
Summary of the method: as §1

[6] = target: T3, ELK4 (Homo sapiens, UniProt P28324-2 1-405); details: protein: recombinant; tags: N-terminal GST; dsDNA, one strand shown
T3 sequence: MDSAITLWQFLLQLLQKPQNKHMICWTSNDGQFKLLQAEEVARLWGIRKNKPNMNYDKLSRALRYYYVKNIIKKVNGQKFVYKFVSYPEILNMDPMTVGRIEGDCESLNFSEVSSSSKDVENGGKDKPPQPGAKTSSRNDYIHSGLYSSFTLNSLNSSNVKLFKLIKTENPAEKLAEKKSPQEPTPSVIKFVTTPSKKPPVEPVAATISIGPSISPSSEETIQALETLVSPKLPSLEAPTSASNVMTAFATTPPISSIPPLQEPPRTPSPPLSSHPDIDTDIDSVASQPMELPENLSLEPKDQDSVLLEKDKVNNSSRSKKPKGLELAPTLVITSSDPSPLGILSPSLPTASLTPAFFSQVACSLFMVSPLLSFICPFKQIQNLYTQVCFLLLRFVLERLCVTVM
Summary of the method: as §1

[7] = target: T4, ETV2 (Homo sapiens, UniProt O00321 1-342); details: protein: recombinant; tags: N-terminal GST; dsDNA, one strand shown
T4 sequence: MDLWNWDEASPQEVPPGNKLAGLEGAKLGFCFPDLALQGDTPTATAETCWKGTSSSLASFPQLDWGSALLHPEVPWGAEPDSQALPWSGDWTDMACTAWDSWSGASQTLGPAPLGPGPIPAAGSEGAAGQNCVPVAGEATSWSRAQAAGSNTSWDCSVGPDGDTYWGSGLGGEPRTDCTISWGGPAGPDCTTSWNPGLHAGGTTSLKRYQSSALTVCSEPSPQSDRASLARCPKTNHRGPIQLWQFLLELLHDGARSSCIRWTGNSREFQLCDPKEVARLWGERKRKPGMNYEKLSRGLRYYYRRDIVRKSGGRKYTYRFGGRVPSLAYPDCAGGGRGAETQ
Summary of the method: as §1

[8] = target: T5, ELF3 (Homo sapiens, UniProt P78545 1-371); details: protein: recombinant; tags: N-terminal GST; dsDNA, one strand shown
T5 sequence: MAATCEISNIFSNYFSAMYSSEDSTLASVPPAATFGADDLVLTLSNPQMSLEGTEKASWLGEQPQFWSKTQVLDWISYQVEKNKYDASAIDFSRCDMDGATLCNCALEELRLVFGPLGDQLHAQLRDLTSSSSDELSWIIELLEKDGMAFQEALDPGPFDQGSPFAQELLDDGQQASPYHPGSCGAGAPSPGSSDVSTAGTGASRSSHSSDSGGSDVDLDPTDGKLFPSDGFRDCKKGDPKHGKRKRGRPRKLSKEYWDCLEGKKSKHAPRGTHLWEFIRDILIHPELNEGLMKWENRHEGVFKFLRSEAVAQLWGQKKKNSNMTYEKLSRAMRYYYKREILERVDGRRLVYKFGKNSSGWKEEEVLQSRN
Summary of the method: as §1

[9] = target: CRX (Homo sapiens, UniProt O43186 1-299); details: protein: recombinant; tags: N-terminal GST; dsDNA, one strand shown
Summary of the method: as §1

[10] = target: ETV1 (Homo sapiens, UniProt P50549 1-477); details: protein: recombinant; tags: N-terminal GST; dsDNA, one strand shown
Summary of the method: as §1

[11] = target: T6, ERF (Homo sapiens, UniProt P50548 1-548); details: protein: recombinant; tags: N-terminal GST; dsDNA, one strand shown
T6 sequence: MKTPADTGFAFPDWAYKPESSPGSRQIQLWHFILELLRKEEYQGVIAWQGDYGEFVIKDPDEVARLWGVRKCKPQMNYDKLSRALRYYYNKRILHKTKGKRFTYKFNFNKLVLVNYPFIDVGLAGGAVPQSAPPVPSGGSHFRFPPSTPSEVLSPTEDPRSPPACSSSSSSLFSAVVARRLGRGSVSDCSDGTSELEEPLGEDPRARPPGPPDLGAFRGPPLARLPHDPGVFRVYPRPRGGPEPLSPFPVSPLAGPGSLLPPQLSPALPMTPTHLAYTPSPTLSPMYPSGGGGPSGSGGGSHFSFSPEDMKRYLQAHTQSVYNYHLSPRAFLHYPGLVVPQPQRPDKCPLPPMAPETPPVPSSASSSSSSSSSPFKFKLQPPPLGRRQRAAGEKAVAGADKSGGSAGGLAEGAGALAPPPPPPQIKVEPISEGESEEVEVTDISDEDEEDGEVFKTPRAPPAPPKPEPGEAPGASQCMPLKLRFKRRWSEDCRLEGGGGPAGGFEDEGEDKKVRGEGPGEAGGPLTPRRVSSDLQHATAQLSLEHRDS
Summary of the method: as §1

[12] = target: T7, ETV3L (Homo sapiens, UniProt Q6ZN32 1-361); details: protein: recombinant; tags: N-terminal GST; dsDNA, one strand shown
T7 sequence: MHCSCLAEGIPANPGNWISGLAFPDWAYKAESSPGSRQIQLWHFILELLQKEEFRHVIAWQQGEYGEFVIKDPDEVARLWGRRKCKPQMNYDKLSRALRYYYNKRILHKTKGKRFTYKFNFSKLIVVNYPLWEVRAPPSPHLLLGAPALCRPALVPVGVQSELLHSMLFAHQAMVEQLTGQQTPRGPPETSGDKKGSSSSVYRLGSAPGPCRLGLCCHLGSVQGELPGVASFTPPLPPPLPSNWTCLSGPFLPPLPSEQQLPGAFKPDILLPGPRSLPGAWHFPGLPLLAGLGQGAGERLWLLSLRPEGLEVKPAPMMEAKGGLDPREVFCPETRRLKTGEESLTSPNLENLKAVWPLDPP
Summary of the method: as §1

[13] = target: T8, ETS2 (Homo sapiens, UniProt P15036 1-469); details: protein: recombinant; tags: N-terminal GST; dsDNA, one strand shown
T8 sequence: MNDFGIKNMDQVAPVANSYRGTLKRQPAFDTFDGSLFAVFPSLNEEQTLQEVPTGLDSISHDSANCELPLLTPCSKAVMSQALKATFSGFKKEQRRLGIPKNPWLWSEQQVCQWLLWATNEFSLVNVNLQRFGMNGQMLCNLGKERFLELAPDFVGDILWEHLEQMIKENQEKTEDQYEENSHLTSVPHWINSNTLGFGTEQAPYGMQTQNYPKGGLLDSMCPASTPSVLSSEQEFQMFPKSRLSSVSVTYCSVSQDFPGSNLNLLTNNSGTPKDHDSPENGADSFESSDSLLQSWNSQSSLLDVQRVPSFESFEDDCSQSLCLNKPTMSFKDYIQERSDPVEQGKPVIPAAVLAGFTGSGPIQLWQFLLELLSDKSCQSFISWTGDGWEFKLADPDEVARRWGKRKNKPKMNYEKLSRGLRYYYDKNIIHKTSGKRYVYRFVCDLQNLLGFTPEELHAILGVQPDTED
Summary of the method: as §1

[14] = target: T9, SPDEF (Homo sapiens, UniProt O95238 1-335); details: protein: recombinant; tags: N-terminal GST; dsDNA, one strand shown
T9 sequence: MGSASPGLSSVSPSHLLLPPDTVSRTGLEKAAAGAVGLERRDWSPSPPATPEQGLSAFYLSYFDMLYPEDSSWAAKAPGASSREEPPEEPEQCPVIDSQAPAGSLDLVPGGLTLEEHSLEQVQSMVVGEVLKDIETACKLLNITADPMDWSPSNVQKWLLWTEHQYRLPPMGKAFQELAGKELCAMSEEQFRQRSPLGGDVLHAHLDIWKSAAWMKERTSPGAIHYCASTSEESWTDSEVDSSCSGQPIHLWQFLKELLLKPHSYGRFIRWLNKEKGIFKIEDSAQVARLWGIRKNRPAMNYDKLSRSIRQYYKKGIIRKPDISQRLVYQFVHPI
Summary of the method: as §1

[15] = target: T10, ETV7 (Homo sapiens, UniProt Q9Y603 1-341); details: protein: recombinant; tags: N-terminal GST; dsDNA, one strand shown
T10 sequence: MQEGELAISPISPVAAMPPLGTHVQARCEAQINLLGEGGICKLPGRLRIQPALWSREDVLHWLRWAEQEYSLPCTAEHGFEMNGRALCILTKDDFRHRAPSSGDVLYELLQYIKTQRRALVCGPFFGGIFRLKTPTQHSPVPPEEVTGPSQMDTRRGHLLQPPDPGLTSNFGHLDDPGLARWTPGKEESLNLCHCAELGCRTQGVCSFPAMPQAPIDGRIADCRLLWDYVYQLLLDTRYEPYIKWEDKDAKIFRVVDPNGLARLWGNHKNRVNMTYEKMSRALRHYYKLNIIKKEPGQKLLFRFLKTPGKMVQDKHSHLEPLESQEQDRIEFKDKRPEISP
Summary of the method: as §1

[16] = target: T11, ELF5 (Homo sapiens, UniProt Q9UKW6-2 1-255); details: protein: recombinant; tags: N-terminal GST; dsDNA, one strand shown
T11 sequence: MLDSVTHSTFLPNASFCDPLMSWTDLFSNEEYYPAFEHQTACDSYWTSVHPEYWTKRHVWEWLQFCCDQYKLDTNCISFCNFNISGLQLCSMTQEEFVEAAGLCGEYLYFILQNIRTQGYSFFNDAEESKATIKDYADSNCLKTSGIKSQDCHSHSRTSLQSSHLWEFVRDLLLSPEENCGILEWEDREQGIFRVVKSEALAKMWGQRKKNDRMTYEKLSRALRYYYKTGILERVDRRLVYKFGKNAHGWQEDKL
Summary of the method: as §1

[17] = target: T12, ETV3 (Homo sapiens, UniProt P41162-2 1-143); details: protein: recombinant; tags: N-terminal GST; dsDNA, one strand shown
T12 sequence: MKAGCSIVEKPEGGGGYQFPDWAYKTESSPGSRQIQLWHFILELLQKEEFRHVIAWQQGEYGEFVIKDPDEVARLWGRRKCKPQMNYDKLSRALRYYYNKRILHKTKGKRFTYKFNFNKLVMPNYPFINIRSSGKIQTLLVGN
Summary of the method: as §1

[18] = target: ETV6 (Homo sapiens, UniProt P41212 1-452); details: protein: recombinant; tags: N-terminal GST; dsDNA, one strand shown
Summary of the method: as §1

Sequence of ETV1 (P50549 whole entry): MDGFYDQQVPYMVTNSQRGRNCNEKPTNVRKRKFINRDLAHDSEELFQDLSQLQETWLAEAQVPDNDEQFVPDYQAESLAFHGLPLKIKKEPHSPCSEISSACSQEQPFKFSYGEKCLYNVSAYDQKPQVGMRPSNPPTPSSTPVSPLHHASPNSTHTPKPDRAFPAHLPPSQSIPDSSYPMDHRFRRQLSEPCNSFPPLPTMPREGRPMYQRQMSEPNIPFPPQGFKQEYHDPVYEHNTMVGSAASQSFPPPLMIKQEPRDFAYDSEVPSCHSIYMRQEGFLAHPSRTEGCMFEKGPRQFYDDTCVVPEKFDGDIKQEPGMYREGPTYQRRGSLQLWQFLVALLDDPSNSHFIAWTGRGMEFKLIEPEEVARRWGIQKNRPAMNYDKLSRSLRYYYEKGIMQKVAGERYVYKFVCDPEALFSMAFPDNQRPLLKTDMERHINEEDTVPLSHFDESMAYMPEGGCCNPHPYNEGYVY
Sequence of HSF1 (Q00613 whole entry): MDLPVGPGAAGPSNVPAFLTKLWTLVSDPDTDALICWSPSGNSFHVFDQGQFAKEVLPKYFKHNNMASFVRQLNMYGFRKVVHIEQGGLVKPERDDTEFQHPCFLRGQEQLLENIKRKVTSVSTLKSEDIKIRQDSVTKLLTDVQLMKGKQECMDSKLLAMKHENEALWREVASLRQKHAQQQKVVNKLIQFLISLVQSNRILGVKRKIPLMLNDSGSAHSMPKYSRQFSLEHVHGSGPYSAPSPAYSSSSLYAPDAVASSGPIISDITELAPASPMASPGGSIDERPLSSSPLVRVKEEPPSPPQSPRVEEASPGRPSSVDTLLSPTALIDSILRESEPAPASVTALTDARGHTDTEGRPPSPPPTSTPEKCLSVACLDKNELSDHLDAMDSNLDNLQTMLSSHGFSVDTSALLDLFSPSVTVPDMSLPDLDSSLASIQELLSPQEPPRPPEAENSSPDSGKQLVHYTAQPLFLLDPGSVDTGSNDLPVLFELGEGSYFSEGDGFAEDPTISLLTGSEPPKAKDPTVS
Sequence of ETV6 (P41212 whole entry): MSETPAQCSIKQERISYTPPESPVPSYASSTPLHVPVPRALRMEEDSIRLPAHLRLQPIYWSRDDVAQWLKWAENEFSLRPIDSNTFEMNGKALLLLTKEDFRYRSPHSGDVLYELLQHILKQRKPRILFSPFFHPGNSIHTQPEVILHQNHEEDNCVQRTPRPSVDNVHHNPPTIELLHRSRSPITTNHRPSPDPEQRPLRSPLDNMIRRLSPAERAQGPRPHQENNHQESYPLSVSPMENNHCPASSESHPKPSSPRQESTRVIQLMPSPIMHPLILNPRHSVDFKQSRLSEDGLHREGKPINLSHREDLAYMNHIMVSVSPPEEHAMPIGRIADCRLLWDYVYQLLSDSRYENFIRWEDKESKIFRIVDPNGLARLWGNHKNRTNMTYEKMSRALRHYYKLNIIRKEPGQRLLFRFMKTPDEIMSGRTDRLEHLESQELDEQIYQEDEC
Sequence of CRX (O43186 whole entry): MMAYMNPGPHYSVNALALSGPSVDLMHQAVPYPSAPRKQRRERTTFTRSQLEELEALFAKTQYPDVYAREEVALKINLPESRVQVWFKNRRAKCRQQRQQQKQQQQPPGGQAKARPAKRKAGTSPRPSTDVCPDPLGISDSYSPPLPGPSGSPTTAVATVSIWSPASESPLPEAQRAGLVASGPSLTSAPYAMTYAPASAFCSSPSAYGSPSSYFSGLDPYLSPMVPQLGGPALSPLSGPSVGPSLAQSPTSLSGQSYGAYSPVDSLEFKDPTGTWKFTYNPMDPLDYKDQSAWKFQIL
Sequence of ETV5 (P41161 whole entry): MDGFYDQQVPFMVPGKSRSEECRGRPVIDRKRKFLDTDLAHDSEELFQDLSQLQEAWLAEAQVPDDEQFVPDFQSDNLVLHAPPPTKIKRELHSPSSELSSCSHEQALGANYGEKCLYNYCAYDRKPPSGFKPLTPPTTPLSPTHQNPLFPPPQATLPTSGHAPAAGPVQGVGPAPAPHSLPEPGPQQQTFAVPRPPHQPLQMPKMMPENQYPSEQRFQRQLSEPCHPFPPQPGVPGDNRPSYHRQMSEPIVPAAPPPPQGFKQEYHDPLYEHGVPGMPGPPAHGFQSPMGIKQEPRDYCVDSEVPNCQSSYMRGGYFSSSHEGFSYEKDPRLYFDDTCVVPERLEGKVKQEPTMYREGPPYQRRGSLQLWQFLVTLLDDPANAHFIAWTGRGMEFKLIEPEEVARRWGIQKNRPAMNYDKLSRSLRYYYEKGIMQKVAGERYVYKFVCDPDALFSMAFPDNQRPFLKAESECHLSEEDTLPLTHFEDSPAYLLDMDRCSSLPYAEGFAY
Sequence of ELF4 (Q99607 whole entry): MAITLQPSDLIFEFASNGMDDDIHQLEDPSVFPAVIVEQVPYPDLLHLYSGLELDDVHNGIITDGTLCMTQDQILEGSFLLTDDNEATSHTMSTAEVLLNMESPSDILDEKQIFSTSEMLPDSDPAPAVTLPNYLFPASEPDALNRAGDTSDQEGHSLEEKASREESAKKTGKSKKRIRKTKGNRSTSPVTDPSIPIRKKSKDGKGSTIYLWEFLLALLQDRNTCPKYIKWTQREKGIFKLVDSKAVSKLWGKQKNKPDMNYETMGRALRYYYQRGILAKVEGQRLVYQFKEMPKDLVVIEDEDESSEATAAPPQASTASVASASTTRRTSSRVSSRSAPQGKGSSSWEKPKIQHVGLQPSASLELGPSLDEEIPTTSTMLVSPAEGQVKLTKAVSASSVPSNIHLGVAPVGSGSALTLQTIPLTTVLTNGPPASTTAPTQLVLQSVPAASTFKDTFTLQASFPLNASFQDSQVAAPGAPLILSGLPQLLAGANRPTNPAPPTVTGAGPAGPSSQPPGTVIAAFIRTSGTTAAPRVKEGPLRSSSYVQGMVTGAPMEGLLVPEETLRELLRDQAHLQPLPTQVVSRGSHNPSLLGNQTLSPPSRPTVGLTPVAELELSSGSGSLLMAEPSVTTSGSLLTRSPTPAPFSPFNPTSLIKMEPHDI

Which binding signal [1] does the source give for CTGATA here?
The binding signal was 1.14 fold enrichment (6-mer frequency, TF over GST control).

And the binding signal [2]?
Its binding signal is 1.18 fold enrichment (6-mer frequency, TF over GST control).

And the binding signal [3]?
The binding signal was 1.18 fold enrichment (6-mer frequency, TF over GST control).

And the binding signal [4]?
The binding signal was 1.11 fold enrichment (6-mer frequency, TF over GST control).

And the binding signal [5]?
Its binding signal is 1.19 fold enrichment (6-mer frequency, TF over GST control).

And the binding signal [6]?
Its binding signal is 1.35 fold enrichment (6-mer frequency, TF over GST control).

And the binding signal [7]?
Its binding signal is 1.15 fold enrichment (6-mer frequency, TF over GST control).

What about the binding signal [8] of the same sequence?
Its binding signal is 1.13 fold enrichment (6-mer frequency, TF over GST control).

What about the binding signal [9] of the same sequence?
The binding signal was 1.26 fold enrichment (6-mer frequency, TF over GST control).

And the binding signal [10]?
Its binding signal is 1.13 fold enrichment (6-mer frequency, TF over GST control).

And the binding signal [11]?
Its binding signal is 1.16 fold enrichment (6-mer frequency, TF over GST control).

And the binding signal [12]?
The binding signal was 1.21 fold enrichment (6-mer frequency, TF over GST control).

What about the binding signal [13] of the same sequence?
Its binding signal is 1.17 fold enrichment (6-mer frequency, TF over GST control).

What about the binding signal [14] of the same sequence?
The binding signal was 1.15 fold enrichment (6-mer frequency, TF over GST control).

And the binding signal [15]?
The binding signal was 1.08 fold enrichment (6-mer frequency, TF over GST control).

And the binding signal [16]?
The binding signal was 1.2 fold enrichment (6-mer frequency, TF over GST control).

And the binding signal [17]?
The binding signal was 1.26 fold enrichment (6-mer frequency, TF over GST control).

What about the binding signal [18] of the same sequence?
Its binding signal is 1.06 fold enrichment (6-mer frequency, TF over GST control).
